Calls of active or inactive are those of the source. How the source made its calls: active means hit-call score of the fitted dose curve at least 0.9, where 1 is the maximum; inactive means score below 0.9.

Broadly, the AC50 is the concentration at which the activity in the assay is half-maximal.

Assay [1] can be described thus: ATG_CRE_CIS: Attagene CIS-FACTORIAL HepG2 Assay for human cAMP Responsive Element (CRE) binding protein 3 (AID 2282926). As to conditions: HepG2 CRE cis-reporter, Attagene multiplexed mRNA; actives raise or lower the signal. Put shortly:
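HepG2 cells transiently transfected with cis-element-driven multiple reporter transcription units; CRE reporter mRNA measured 24 h after dosing by RT-PCR, 6-FAM labelling, HpaI digestion and capillary electrophoresis. Bidirectional fit versus DMSO baseline.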

The target in assay [2] is CCAAT/enhancer-binding protein beta (Homo sapiens) (UniProt P17676). Description: ATG_C_EBP_CIS: Attagene CIS-FACTORIAL HepG2 Assay for human CCAAT/Enhancer Binding Protein (C/EBP) beta (AID 2282927). As to conditions: HepG2 Attagene cis-factorial transcription factor reporter; actives raise or lower the signal. The procedure, abridged:
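Changes in reporter mRNA, rather than exogenous chimeric receptor activity, reflect native C/EBP signalling in transfected HepG2 cells dosed for 24 h; transcripts are detected by RT-PCR and capillary electrophoresis.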

The nature of assay [3]: ATG_CMV_CIS: Attagene CIS-FACTORIAL HepG2 Assay for human CMV (Internal Marker) (AID 2282928).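 Further: endpoint acts as a background internal control marker rather than a target.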 To be noted: HepG2 CMV promoter reporter, transcription factor profiling; actives raise or lower the signal. The procedure, abridged:
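Cell system: HepG2, transiently transfected multiple reporter units under cis promoters. Exposure: 24 h. Detection: RT-PCR, FAM labeling, HpaI digestion, capillary electrophoresis. Analysis: bidirectional, DMSO baseline.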

Assay [4] in a line: ATG_AP_1_CIS: Attagene CIS-FACTORIAL HepG2 Assay for human Activator Protein 1 (AP-1) (AID 2282931). As to conditions: HepG2 Attagene cis-factorial AP-1 reporter mRNA; actives raise or lower the signal. Put shortly:
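Multiplexed HepG2 reporter assay, 24 h dosing. mRNA induction detected by RT-PCR plus capillary electrophoresis. Activity fitted in both directions against DMSO.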

Assay [5] in a line: ATG_AP_2_CIS: Attagene CIS-FACTORIAL HepG2 Assay for human Activator Protein 2 (AP-2) (AID 2282932). To be noted: HepG2 AP-2 cis-reporter, Attagene transcription factor profiling; actives raise or lower the signal. Put shortly:
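Step one: transient transfection of HepG2 with reporter transcription units. Step two: 24 h chemical exposure. Step three: RNA extraction, RT-PCR, labelled fragment analysis by capillary electrophoresis; DMSO serves as baseline.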

A short description of assay [6]: ATG_BRE_CIS: Attagene CIS-FACTORIAL HepG2 Assay for human Bone Morphogenetic Protein (BMP) Response Element (BRE) (AID 2282933). To be noted: HepG2 BMP response element reporter, Attagene transcription factor profiling; actives raise or lower the signal. Put shortly: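 Endogenous transcription factor activity read in transiently transfected HepG2 cells after 24 h chemical exposure. Bidirectional curve fitting against DMSO; readout is reporter transcript level by RT-PCR with capillary electrophoresis of labelled products.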

The target of assay [7] is Transcription factor E2F1 (Homo sapiens) (UniProt Q01094). Description: ATG_E2F_CIS: Attagene CIS-FACTORIAL HepG2 Assay for human E2F Transcription Factor 1 (AID 2282935). To be noted: HepG2 Attagene cis-reporter, E2F reporter RNA transcripts; actives raise or lower the signal. Put shortly:
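Total RNA from 24 h-treated, reporter-transfected HepG2 cells undergoes DNase I treatment, oligo(dT) reverse transcription, PCR and 6-FAM primer extension before capillary electrophoresis.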

A short description of assay [8]: ATG_E_Box_CIS: Attagene CIS-FACTORIAL HepG2 Assay for human Enhancer Box (E-box) (AID 2282936). As to conditions: HepG2 E-box cis-reporter transcription, actives raise or lower the signal. The procedure, abridged: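 DMSO served as negative control and baseline for bidirectional fitting. Human hepatoma HepG2 cells, transiently transfected with cis-reporter constructs, were dosed 24 h; reporter mRNA read by RT-PCR and capillary electrophoresis.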

Assay [9] can be described thus: ATG_M_61_CIS: Attagene CIS-FACTORIAL HepG2 Assay for M61 Transcription Factor (Internal Marker) (AID 2282937). To be noted: HepG2 Attagene CIS-FACTORIAL M61 internal marker reporter; actives raise or lower the signal. The procedure, abridged:
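Endogenous transcription factor activity in HepG2 is read through transiently transfected cis-element reporter units. After 24 h dosing, RNA undergoes reverse transcription, PCR and primer extension with 6-FAM before capillary electrophoresis; DMSO-referenced bidirectional fit.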

Assay [10] is described as follows: ATG_EGR_CIS: Attagene CIS-FACTORIAL HepG2 Assay for human Early Growth Response 1 (EGR1) (AID 2282938). To be noted: HepG2 Attagene CIS-FACTORIAL EGR reporter mRNA; actives raise or lower the signal. Put shortly:
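Activity is taken as induction or loss of reporter mRNA versus DMSO, fitted bidirectionally. Transcripts from cis-regulated reporter units in transiently transfected HepG2 were measured after 24 h by RT-PCR with capillary electrophoresis.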

The nature of assay [11]: ATG_M_19_CIS: Attagene CIS-FACTORIAL HepG2 Assay for M19 Transcription Factor (Internal Marker) (AID 2282939). To be noted: HepG2 Attagene CIS-FACTORIAL M19 internal marker reporter; actives raise or lower the signal. The procedure, abridged:
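Internal marker readout, fitted in both directions against DMSO, from HepG2 cells carrying transfected cis-element reporter constructs; RT-PCR and capillary electrophoresis of reporter mRNA after 24 h exposure.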

Assay [12] in a line: ATG_GATA_CIS: Attagene CIS-FACTORIAL HepG2 Assay for human GATA Binding Protein (AID 2282944). To be noted: HepG2 GATA cis-element reporter, Attagene multiplex mRNA; actives raise or lower the signal. The procedure, abridged: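 Reporter transcripts from a GATA cis-regulated unit, among multiplexed reporters in transfected HepG2 cells, were measured by RT-PCR with capillary electrophoresis after 24 h dosing. Induction or loss scored relative to DMSO.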

The nature of assay [13]: ATG_GLI_CIS: Attagene CIS-FACTORIAL HepG2 Assay for human Zinc Finger Protein GLI1 (AID 2282945). As to conditions: HepG2, Attagene cis-factorial reporter mRNA, GLI element; actives raise or lower the signal. Put shortly:
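Bidirectional curve fits relative to DMSO, using reporter mRNA levels from RT-PCR plus capillary electrophoresis. Cells were HepG2 transiently carrying cis-regulated reporter constructs, harvested 24 h after dosing.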

Assay [14] is described as follows: ATG_ISRE_CIS: Attagene CIS-FACTORIAL HepG2 Assay for human Interferon Regulatory Factor 1 (IRF1) binding to an Interferon-Stimulated Response Element (ISRE) (AID 2282948). As to conditions: HepG2 ISRE cis-reporter (Attagene), mRNA transcription readout; actives raise or lower the signal. The procedure, abridged:
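Quantitation relies on labelled RT-PCR fragments separated by capillary electrophoresis. Human HepG2 cells bearing cis-promoter reporter constructs were treated 24 h; DMSO served as baseline for bidirectional fitting.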

Assay [15] in a line: ATG_M_32_CIS: Attagene CIS-FACTORIAL HepG2 Assay for M32 Transcription Factor (Internal Marker) (AID 2282949).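 Further: background control marker of the multiplexed CIS panel rather than a real target.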 To be noted: HepG2 Attagene cis-factorial M32 reporter, mRNA; actives raise or lower the signal. The procedure, abridged:
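Following 24 h chemical exposure of HepG2 cells transiently expressing cis-promoter reporter constructs, reporter transcript levels were determined by RT-PCR with fluorescent labelling and capillary electrophoresis, then fitted bidirectionally against DMSO.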

Assay [16] can be described thus: ATG_MRE_CIS: Attagene CIS-FACTORIAL HepG2 Assay for human Metal Responsive Element (MRE) (AID 2282954). To be noted: HepG2 MRE cis-reporter transcription, Attagene multiplex; actives raise or lower the signal. The procedure, abridged:
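After a 24 h chemical exposure, transiently transfected HepG2 cells yield RNA whose reporter sequences are amplified, FAM-labelled and sized by capillary electrophoresis. Curves are fitted bidirectionally relative to DMSO.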

The target in assay [17] is Paired box protein Pax-6 (Homo sapiens) (UniProt P26367). Description: ATG_Pax6_CIS: Attagene CIS-FACTORIAL HepG2 Assay for human Paired Box 6 (PAX6) (AID 2282956). To be noted: HepG2 CIS-FACTORIAL PAX6 reporter transcription, RNA readout; actives raise or lower the signal. Put shortly:
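After twenty-four hours of chemical exposure, transfected HepG2 cells are harvested for RNA. Cis-promoter reporter transcripts are amplified, fluorescently labelled and sized by capillary electrophoresis, with gain and loss of signal scored against DMSO.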

A short description of assay [18]: ATG_PXRE_CIS: Attagene CIS-FACTORIAL HepG2 Assay for human Pregnane X Receptor Element (PXRE) (AID 2282957). As to conditions: HepG2 Attagene CIS-FACTORIAL PXRE reporter, mRNA; actives raise or lower the signal. Put shortly: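 HepG2 cells transiently transfected with cis-element-driven multiplexed reporter units; after 24 h chemical exposure, reporter mRNA measured by RT-PCR, 6-FAM labelling, HpaI digestion and capillary electrophoresis. Bidirectional fitting relative to DMSO.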

Assay [19] concerns the target Transcription factor Sp1 (Homo sapiens) (UniProt P08047). Nature of the assay: ATG_Sp1_CIS: Attagene CIS-FACTORIAL HepG2 Assay for human Specificity Protein 1 (Sp1) (AID 2282961). To be noted: HepG2 Sp1 cis-reporter transcription, actives raise or lower the signal. Put shortly: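 Cells: HepG2, transiently transfected with cis-regulated multiplexed reporters. Exposure: 24 h. Detection: reporter transcripts amplified, fluorescently labeled, restriction-digested and sized by capillary electrophoresis. Analysis: bidirectional fit relative to DMSO.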

Assay [20] concerns the target Signal transducer and activator of transcription 3 (Homo sapiens) (UniProt P40763). Nature of the assay: ATG_STAT3_CIS: Attagene CIS-FACTORIAL HepG2 Assay for human Signal Transducer and Activator of Transcription 3 (STAT3) (AID 2282963). To be noted: HepG2, Attagene cis-factorial STAT3 reporter transcription; actives raise or lower the signal. The procedure, abridged: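 After a 24 h compound incubation, total RNA from MRTU-transfected HepG2 cells was converted to cDNA and reporter sequences PCR-amplified, labelled and profiled by capillary electrophoresis. Gain and loss of signal were referenced to DMSO.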

CCAAT/enhancer-binding protein beta (Homo sapiens), sequence (P17676 whole entry, looked up): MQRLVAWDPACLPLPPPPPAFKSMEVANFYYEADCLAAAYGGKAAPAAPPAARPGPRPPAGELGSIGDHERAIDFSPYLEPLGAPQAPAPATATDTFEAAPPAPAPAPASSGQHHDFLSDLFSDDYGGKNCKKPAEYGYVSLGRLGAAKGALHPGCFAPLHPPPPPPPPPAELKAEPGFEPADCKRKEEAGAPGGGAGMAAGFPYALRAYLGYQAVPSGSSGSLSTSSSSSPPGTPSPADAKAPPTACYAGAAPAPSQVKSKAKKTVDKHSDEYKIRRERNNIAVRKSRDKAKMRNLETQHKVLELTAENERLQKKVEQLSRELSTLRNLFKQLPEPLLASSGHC
Paired box protein Pax-6 (Homo sapiens), sequence (P26367 whole entry, looked up): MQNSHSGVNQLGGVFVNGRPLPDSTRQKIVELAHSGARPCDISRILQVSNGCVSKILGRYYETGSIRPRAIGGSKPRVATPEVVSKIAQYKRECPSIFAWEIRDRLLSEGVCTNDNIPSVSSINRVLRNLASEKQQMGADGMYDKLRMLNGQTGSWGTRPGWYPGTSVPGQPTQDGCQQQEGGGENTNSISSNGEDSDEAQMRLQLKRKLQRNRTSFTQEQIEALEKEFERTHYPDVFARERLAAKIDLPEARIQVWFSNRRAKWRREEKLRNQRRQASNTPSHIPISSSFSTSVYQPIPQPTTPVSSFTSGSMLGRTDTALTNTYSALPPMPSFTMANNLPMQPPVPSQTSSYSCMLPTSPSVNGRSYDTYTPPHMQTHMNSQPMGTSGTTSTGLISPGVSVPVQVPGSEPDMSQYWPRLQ
Transcription factor E2F1 (Homo sapiens), sequence (Q01094 whole entry, looked up): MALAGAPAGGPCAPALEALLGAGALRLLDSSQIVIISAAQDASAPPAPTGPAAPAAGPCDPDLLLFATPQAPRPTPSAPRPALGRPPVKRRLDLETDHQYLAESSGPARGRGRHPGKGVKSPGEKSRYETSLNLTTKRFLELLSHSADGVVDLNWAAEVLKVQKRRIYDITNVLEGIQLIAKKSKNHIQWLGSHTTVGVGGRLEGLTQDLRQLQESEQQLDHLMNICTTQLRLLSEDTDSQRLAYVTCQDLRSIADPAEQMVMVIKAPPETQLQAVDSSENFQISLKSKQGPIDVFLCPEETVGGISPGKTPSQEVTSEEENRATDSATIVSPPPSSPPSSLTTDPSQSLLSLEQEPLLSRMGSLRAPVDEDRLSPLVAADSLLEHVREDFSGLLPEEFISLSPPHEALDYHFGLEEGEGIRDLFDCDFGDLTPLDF
Signal transducer and activator of transcription 3 (Homo sapiens), sequence (P40763 whole entry, looked up): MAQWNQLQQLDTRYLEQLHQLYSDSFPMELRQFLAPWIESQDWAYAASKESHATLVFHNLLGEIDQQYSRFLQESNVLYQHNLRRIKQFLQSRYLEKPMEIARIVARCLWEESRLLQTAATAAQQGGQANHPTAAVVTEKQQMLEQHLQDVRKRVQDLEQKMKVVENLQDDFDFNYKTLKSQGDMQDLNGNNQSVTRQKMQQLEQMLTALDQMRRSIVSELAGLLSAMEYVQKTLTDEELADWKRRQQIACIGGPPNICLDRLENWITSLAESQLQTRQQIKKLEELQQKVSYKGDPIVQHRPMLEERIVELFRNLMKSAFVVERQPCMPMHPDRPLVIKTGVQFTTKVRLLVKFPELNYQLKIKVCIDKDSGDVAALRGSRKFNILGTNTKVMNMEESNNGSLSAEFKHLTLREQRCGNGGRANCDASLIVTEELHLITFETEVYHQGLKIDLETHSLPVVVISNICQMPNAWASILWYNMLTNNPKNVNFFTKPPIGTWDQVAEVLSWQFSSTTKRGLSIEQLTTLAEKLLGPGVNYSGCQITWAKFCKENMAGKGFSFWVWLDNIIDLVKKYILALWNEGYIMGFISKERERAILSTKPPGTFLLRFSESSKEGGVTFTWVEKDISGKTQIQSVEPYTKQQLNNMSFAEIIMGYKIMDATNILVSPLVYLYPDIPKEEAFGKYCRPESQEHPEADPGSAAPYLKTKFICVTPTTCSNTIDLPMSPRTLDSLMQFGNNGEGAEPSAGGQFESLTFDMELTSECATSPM
Transcription factor Sp1 (Homo sapiens), sequence (P08047 whole entry, looked up): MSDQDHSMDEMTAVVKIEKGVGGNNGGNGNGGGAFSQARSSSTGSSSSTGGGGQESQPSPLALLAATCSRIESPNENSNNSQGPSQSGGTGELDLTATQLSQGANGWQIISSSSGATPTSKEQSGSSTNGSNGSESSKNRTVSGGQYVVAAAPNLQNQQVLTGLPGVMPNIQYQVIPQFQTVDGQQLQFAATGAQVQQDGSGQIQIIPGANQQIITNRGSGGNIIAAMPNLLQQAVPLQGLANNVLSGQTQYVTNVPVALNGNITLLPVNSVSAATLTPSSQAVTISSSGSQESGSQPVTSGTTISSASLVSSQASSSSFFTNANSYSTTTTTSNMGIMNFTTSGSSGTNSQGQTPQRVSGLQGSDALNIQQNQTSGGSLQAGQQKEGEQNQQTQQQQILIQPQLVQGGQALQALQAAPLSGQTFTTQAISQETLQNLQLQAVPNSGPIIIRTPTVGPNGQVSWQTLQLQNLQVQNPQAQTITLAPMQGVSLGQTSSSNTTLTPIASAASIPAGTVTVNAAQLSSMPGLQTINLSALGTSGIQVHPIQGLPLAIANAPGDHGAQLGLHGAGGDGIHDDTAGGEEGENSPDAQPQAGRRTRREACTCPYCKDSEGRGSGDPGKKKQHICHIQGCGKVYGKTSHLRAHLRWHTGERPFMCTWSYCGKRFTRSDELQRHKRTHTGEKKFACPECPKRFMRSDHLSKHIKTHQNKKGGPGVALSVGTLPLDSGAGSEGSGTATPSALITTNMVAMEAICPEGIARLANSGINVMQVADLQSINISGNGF

As to `CC[N+](CC)(CC(=O)Nc1c(C)cccc1C)Cc1ccccc1` (tested in a mixture with another compound), the result in assay [1], in assay [2], in assay [3], in assay [4], in assay [5] and in assay [6] was inactive. Also, the outcome in assay [7], in assay [8], in assay [9], in assay [10], in assay [11] and in [12] was inactive. In addition, the compound was classed as inactive in assay [13], in [14], in assay [15], in [16], in assay [17] and in assay [19]. Also, in [20], the outcome was inactive. The AC50 in assay [18] was 21.8 µM (active).
`CCCC[N+]1(C)CCCC1`: the result in assay [1], in assay [2], in [3], in assay [4], in assay [5] and in assay [6] was inactive. Moreover, the result in [7], in [8], in assay [9], in assay [10], in [11] and in assay [12] was inactive. Moreover, the compound was called inactive in [13], in [14], in assay [15], in assay [16], in assay [17] and in assay [18]. The call in assay [19] and in assay [20] was inactive.
`O=C(O)Cc1c[nH]c2ccccc12`: the compound was called inactive in [1], in assay [2], in assay [3], in assay [4], in [5] and in assay [6]. In addition, the call in assay [7], in [8], in assay [9], in assay [10], in assay [11] and in assay [12] was inactive. Besides, the compound was classed as inactive in assay [13], in assay [14], in assay [15], in assay [16], in [17] and in assay [19]. In addition, in assay [20], the compound was classed as inactive. Besides, the AC50 in [18] is 35.4 µM (active).
As to `CC1=NN(c2cc(Cl)c(S(=O)(=O)O)cc2Cl)C(=O)C1N=Nc1ccc(S(=O)(=O)O)cc1` (stereo not given), the compound was called inactive in assay [1], in assay [2], in assay [3], in assay [4], in assay [5] and in [6]. For the same compound, the outcome in [7], in assay [8], in assay [9], in [10], in [11] and in [12] was inactive. The compound was classed as inactive in assay [13], in assay [14], in assay [15], in [16], in assay [17] and in assay [19]. Moreover, the call in assay [20] was inactive. The AC50 in [18] is 100 µM (active).
Regarding `CC1=C(CC(=O)O)c2cc(F)ccc2/C1=C\c1ccc(S(C)=O)cc1` (stereo not given), the compound was called inactive in assay [1], in [2], in [3], in [4], in [5] and in [6]. The compound was classed as inactive in assay [7], in assay [9], in assay [10], in [11], in assay [12] and in assay [13]. Besides, the compound was classed as inactive in assay [15], in [16], in assay [17], in [19] and in assay [20]. Further, the half-maximal activity concentration (AC50) in assay [8] was 43.4 µM (active); in [14], 44.9 µM (active); in [18] it was 5.37 µM (active).
As to `Sc1nc2ccccc2s1`, the compound was called inactive in [1], in assay [2], in assay [3], in assay [4], in [5] and in assay [6]. Further, the compound was called inactive in assay [7], in assay [8], in assay [9], in assay [10], in [11] and in assay [12]. Also, the compound was called inactive in assay [13], in [14], in [15], in [16], in [17] and in assay [19]. Moreover, the call in [20] was inactive. Besides, in assay [18], the AC50 is 80.6 µM (active).
Turning to `C=CCOC(=O)C(=C)C`, the outcome in assay [1], in [2], in assay [3], in assay [4], in assay [5] and in assay [6] was inactive. Also, the outcome in assay [7], in [8], in [9], in assay [10], in [11] and in assay [12] was inactive. Further, the outcome in assay [13], in assay [14], in assay [15], in [16], in assay [17] and in [18] was inactive. Further, the result in [19] and in [20] was inactive.
